This passage reports growth inhibition results from PubChem BioAssay (NCI).

Assay [1] is described as follows: NCI Yeast Anticancer Drug Screen. Data for the rad50 strain (AID 155).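 Note: 0% = growth of vehicle-only cultures of the same strain.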 The note with it: S. cerevisiae rad50 strain growth inhibition, active compounds read high. A digest of the protocol: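 A DNA repair-deficient yeast mutant serves as the test organism; compound-induced growth inhibition is calculated against vehicle-treated cells.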
The nature of assay [2]: NCI Yeast Anticancer Drug Screen. Data for the mec2-1 strain (AID 157). The note with it: S. cerevisiae mec2-1 strain, active compounds read high. The method in brief: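 Yeast mec2-1 mutant treated with compound. Readout: growth inhibition vs vehicle controls.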
A short description of assay [3]: NCI Yeast Anticancer Drug Screen. Data for the sgs1 mgt1 strain (AID 161).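 Note: 0% = growth of cultures given vehicle only.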 The note with it: S. cerevisiae sgs1 mgt1 strain, active compounds read high. A digest of the protocol:
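Test agents were incubated with a DNA-repair-mutant yeast strain. Growth was then read and compared against vehicle-treated controls.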

The nature of assay [4]: NCI Yeast Anticancer Drug Screen. Data for the cln2 rad14 strain (AID 165).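 Note: 0% = growth equal to vehicle treated cultures.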 The note with it: S. cerevisiae cln2 rad14 strain, active compounds read high. The method in brief: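 cln2 rad14 yeast strain; compound exposure; growth inhibition read vs vehicle controls.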
The nature of assay [5]: NCI Yeast Anticancer Drug Screen. Data for the bub3 strain (AID 167). The note with it: S. cerevisiae bub3 mutant strain, active compounds read high. A digest of the protocol: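 Inhibition values come from growth of compound-treated mutant yeast normalised to vehicle-treated controls.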
A short description of assay [6]: NCI Yeast Anticancer Drug Screen. Data for the mlh1 rad18 strain (AID 175). The note with it: S. cerevisiae mlh1 rad18 strain growth inhibition, active compounds read high. A digest of the protocol:
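Yeast w/ defined DNA-repair lesions; compound exposure; growth vs vehicle controls → % inhibition.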

Where [7] appears, read: at 5.0 µM (retest, dose inferred, filed as 0.5).
[8] abbreviates: at 50.0 µM (retest, dose inferred, filed as 5.0).

This is part of a sample that, as a whole, favours compounds with a hit. Of some 79,000 tested, about 15% had one in any assay. Unmarked numbers belong to inactive results. Activity calls are given as the source filed them. Cut-off read from the data, not from the text of the source: active = growth inhibition above about 70%; inactive = the rest.

For `COc1ccc(C2c3cc4c(cc3OC(NCCO)C2C)OCO4)cc1` (stereo not drawn), the growth inhibition was -3% in assay [1] (setting [7]); 88% (active) in assay [1] (setting [8]); 89% (active) in assay [1] (at 50.0 µM); -43% in assay [2] (setting [7]); 86% (active) in assay [2] (setting [8]); 92.5% (active) in assay [2] (at 50.0 µM). Moreover, the growth inhibition was -50% in assay [3] (setting [7]); 82% (active) in assay [3] (setting [8]); 90.3% (active) in assay [3] (at 50.0 µM); 5% in assay [4] (setting [7]); 78% (active) in assay [4] (setting [8]); 92% (active) in assay [4] (at 50.0 µM). Moreover, the growth inhibition was -24% in assay [5] (setting [7]); 95% (active) in assay [5] (setting [8]); 91.2% (active) in assay [5] (at 50.0 µM); -18% in assay [6] (setting [7]); 91% (active) in assay [6] (setting [8]); 88.2% (active) in assay [6] (at 50.0 µM).

Consider `CCNC(=O)NNc1ncnc2c1c(-c1ccc(Cl)cc1)cn2-c1ccc(C)cc1`, for which the growth inhibition in assay [1] (setting [7]) was -10%; in assay [1] (setting [8]), 98% (active); in assay [1] (at 50.0 µM), 96.7% (active); in assay [2] (setting [7]) it was -11%; in assay [2] (setting [8]) it was 98% (active); in assay [2] (at 50.0 µM), 97.7% (active). The growth inhibition in assay [3] (setting [7]) was 5%; in assay [3] (setting [8]) it was 99% (active); in assay [3] (at 50.0 µM) it was 98.3% (active); in assay [4] (setting [7]), 7%; in assay [4] (setting [8]), 97% (active); in assay [4] (at 50.0 µM), 96.5% (active). The growth inhibition was 0% in assay [5] (setting [7]); 97% (active) in assay [5] (setting [8]); 40% in assay [5] (at 50.0 µM); -17% in assay [6] (setting [7]); 98% (active) in assay [6] (setting [8]); 97.2% (active) in assay [6] (at 50.0 µM).

`O=C1CCC/C1=C\c1ccccc1`: the growth inhibition in assay [1] (setting [7]) is 7%; in assay [1] (setting [8]), 15%; in assay [1] (at 50.0 µM), 3.05%; in assay [2] (setting [7]) it was 7%; in assay [2] (setting [8]) it was 5%; in assay [2] (at 50.0 µM), 7.6%. For the same compound, the growth inhibition is 3% in assay [3] (setting [7]); 6% in assay [3] (setting [8]); 1.4% in assay [3] (at 50.0 µM); -2% in assay [4] (setting [7]); -13% in assay [4] (setting [8]); 49.3% in assay [4] (at 50.0 µM). The growth inhibition was -2% in assay [5] (setting [7]); 5% in assay [5] (setting [8]); 6.1% in assay [5] (at 50.0 µM); 1% in assay [6] (setting [7]); 4% in assay [6] (setting [8]); 2.2% in assay [6] (at 50.0 µM).

Consider `CCOC(=O)C1=C(c2ccccc2)N(C)c2ccccc2S1`, for which the growth inhibition was 4% in assay [1] (setting [7]); 55% in assay [1] (setting [8]); 75.9% (active) in assay [1] (at 50.0 µM); 4% in assay [2] (setting [7]); 92% (active) in assay [2] (setting [8]); 80.7% (active) in assay [2] (at 50.0 µM). The growth inhibition in assay [3] (setting [7]) was 5%; in assay [3] (setting [8]), 64%; in assay [3] (at 50.0 µM) it was 76.2% (active); in assay [4] (setting [7]), -1%; in assay [4] (setting [8]), -7%; in assay [4] (at 50.0 µM) it was -0.8%. The growth inhibition in assay [5] (setting [7]) is 2%; in assay [5] (setting [8]), 78% (active); in assay [5] (at 50.0 µM), 87% (active); in assay [6] (setting [7]) it was 1%; in assay [6] (setting [8]), 62%; in assay [6] (at 50.0 µM) it was 67.2%.

In the case of `NC(=O)N/N=C/C(O)C(O)C(O)C(O)CO` (stereo not drawn), the growth inhibition is 0% in assay [1] (setting [7]); 44% in assay [1] (setting [8]); 77.1% (active) in assay [1] (at 50.0 µM); -4% in assay [2] (setting [7]); 1% in assay [2] (setting [8]); 59.9% in assay [2] (at 50.0 µM). In addition, the growth inhibition in assay [3] (setting [7]) was -1%; in assay [3] (setting [8]), 16%; in assay [3] (at 50.0 µM), 35.5%; in assay [4] (setting [7]), 0%; in assay [4] (setting [8]), 26%; in assay [4] (at 50.0 µM) it was 6.55%. Moreover, the growth inhibition is -5% in assay [5] (setting [7]); 7% in assay [5] (setting [8]); 36.1% in assay [5] (at 50.0 µM); -4% in assay [6] (setting [7]); 20% in assay [6] (setting [8]); 19.7% in assay [6] (at 50.0 µM).

For `CC(C)=NOc1ccc([N+](=O)[O-])cc1[N+](=O)[O-]`, the growth inhibition in assay [1] (setting [7]) is 19%; in assay [1] (setting [8]) it was 87% (active); in assay [1] (at 50.0 µM) it was 89.9% (active); in assay [2] (setting [7]), 11%; in assay [2] (setting [8]), 81% (active); in assay [2] (at 50.0 µM), 53%. Moreover, the growth inhibition in assay [3] (setting [7]) is 17%; in assay [3] (setting [8]), 84% (active); in assay [3] (at 50.0 µM) it was 54.1%; in assay [4] (setting [7]), 2%; in assay [4] (setting [8]), 48%; in assay [4] (at 50.0 µM), 30.5%. In addition, the growth inhibition in assay [5] (setting [7]) was 4%; in assay [5] (setting [8]), 81% (active); in assay [5] (at 50.0 µM) it was 55.3%; in assay [6] (setting [7]), 5%; in assay [6] (setting [8]) it was 93% (active); in assay [6] (at 50.0 µM), 71.3% (active).
